High-throughput results from PubChem.
Hits are enriched below; roughly 2.3% of the tested compounds scored in any of these assays.
TMEM16A inh – TMEM16A chloride channel inhibitors, primary screen, cell-based, HTS. Anoctamin-1 (Mus musculus), Q8BHY3. HEK293 TMEM16A/YFP iodide influx fluorescence, ionomycin. normalized B-score (activity score, 25-100; higher = stronger inhibition) at 10 µM. 310,000 tested, 1.2% active;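 active = ratio plate-corrected score three or more library SD toward inhibition, starting fluorescence score within five deviations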;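 note: score derived from kinetic fluorescence span divided by baseline fluorescence per well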
ANO1 activ – TMEM16A chloride channel activators or potentiators, primary screen, cell-based, HTS | Anoctamin-1 (Mus musculus), Q8BHY3 | HEK293 TMEM16A/YFP-H148Q/I152L, iodide quench fluorescence; hits give low values | B-score at 10 µM | 340,000 tested, 0.3% active | AID 623877, 2012;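 active = fluorescence-ratio B-score plate-corrected deviation score at least 3 library SD below zero, with starting fluorescence score within 5 deviations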;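 note: channel opened by trigger with iodide after compound preincubation; score built on the fluorescence ratio of max minus min over baseline; more negative score means more quench and so TMEM16A activation or potentiation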
CHT allo act – CHT positive allosteric modulators, primary screen, cell-based, membrane potential dye, choline EC20. CHT-expressing cells; hits give high values; LV-AA mutant CHT in HEK293 cells. 310,000 tested, 0.49% active. AID 488977, 2010. High affinity choline transporter 1 (Homo sapiens), Q9GZV3. B-score at 10 µM;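 active = initial fluorescence not abnormally high and integrated response B-score, plate-corrected, over 3 SD above library mean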
CHT block – inhibitors of human choline transporter CHT. High affinity choline transporter 1 (Homo sapiens), Q9GZV3. CHT-expressing cells, membrane potential dye, choline response; hits give low values. B-score at 10 µM. 310,000 tested, 0.86% active. AID 488975, 2010;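 active = B-score over 3 SD under the library average, and starting fluorescence ratio not unusually high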;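 note: choline stimulus applied at its EC90 after an EC20 pre-addition; B-score computed on integrated fluorescence ratio after choline addition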
CHT block conf – CHT inhibitors, confirmation, cell-based, membrane potential dye, duplicate | shares compounds with CHT block | CHT-expressing cells, choline membrane potential dye; LV-to-AA substituted CHT, HEK293 cells | CHT activity remaining % of control (hits give low values), % at 10 µM | 2,400 tested, 70% active | AID 493221, 2011;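 active = choline transporter activity left, mean of duplicates at 10 µM, below buffer-only control mean minus 3 SD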;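 note: depolarization triggered by choline at its EC90 following an EC20 pre-addition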
HEK293 CHT ctr – membrane potential effects in parental HEK293, counter-screen for CHT inhibitor project, cell-based, membrane potential dye; shares compounds with CHT block; membrane potential ratio readout (active if shifted either direction beyond buffer ±3SD; no single direction) at 10 µM; 2,400 tested, 4% active; choline response; active = decrease or increase beyond buffer ±3SD;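 note: parental cells lack the transporter so any hit is non-specific; ratio is peak minus trough fluorescence over baseline after EC90 choline challenge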
Large screens that a line does not name were inactive (follow-up assays come after a bar, where shown).

O=C(c1ccc(Cl)c(S(=O)(=O)Nc2ccccc2C(=O)N2CCc3ccccc3C2)c1)N1CCc2ccccc2C1	none
CC(C)OCCCNS(=O)(=O)c1ccc2ccccc2c1	none
Cc1ccc(S(=O)(=O)NCC(=O)NCC(=O)OCC(=O)N2CC(=O)Nc3ccccc32)cc1C	none
COc1ccc2c(c1)-c1c(ssc1=S)C(C)(C)N2	CHT block -5.2 | CHT block conf 57% | HEK293 CHT ctr inactive
CSc1ccc(C(=O)C2CCCN(C(=O)c3nonc3C)C2)cc1 (centres undefined)	CHT block -5.67 | CHT block conf 59.6% | HEK293 CHT ctr inactive
Cc1cc(C)cc(CC(Cc2nc3ccccc3[nH]2)c2nc3ccccc3[nH]2)c1 (centres undefined)	CHT block -8.7 | CHT block conf 54% | HEK293 CHT ctr inactive
O=C(CN1C(=O)NC(Cc2c[nH]c3ccccc23)C1=O)Nc1ccc(F)cc1F (centres undefined)	none (no result: TMEM16A inh, CHT allo act, CHT block)
N#C/C(=N\Nc1ccc([N+](=O)[O-])cc1)C(N)=S	TMEM16A inh 100, CHT block -9.4 | CHT block conf -9.8% | HEK293 CHT ctr inactive
Cc1ccc(S(=O)(=O)N2[C@@H](c3ccc(Cl)cc3)C(C(=O)O)=CC[C@H]2c2ccc(Cl)cc2)cc1	TMEM16A inh 100, CHT block -5.7 | CHT block conf 62% | HEK293 CHT ctr inactive
CCCCOC(=O)c1ccc(NC(=O)c2cc(Cl)c(Cl)cc2C(=O)O)cc1	CHT block -5.3 | CHT block conf 61% | HEK293 CHT ctr inactive
CC(C(=O)O)c1ccc(-c2ccccc2)c(F)c1 (centres undefined)	none
CCc1cc(-c2nc(N)ncc2-c2csc(C)n2)c(O)cc1OC	CHT block -7.79 | CHT block conf inactive | HEK293 CHT ctr inactive
COCC(C)N1CCC(Oc2cccc(C(=O)NCCc3ccccc3)c2)CC1 (centres undefined)	CHT block -10.1 | CHT block conf 14.2% | HEK293 CHT ctr inactive
CCCCCCCCCCCC1=C(O)C(=O)C=C(O)C1=O	none
CCCOc1ccc(C(=O)NC(=S)NNC(=O)c2c(-c3ccccc3)noc2C)cc1	TMEM16A inh 100, CHT block -11.9 | CHT block conf 56.3% | HEK293 CHT ctr inactive
CCOC(=O)c1c(N)ssc1=S	CHT block -11 | CHT block conf 17% | HEK293 CHT ctr inactive
Cc1ccc(S(=O)(=O)NCCC(c2ccccc2)c2ccco2)cc1 (centres undefined)	none
Cc1ccc(S(=O)(=O)CC(O)COc2ccc(F)cc2Cl)cc1 (centres undefined)	CHT block -6.65 | CHT block conf 54.2% | HEK293 CHT ctr inactive
O=C(Nc1ccc(S(=O)(=O)NCC2CCCO2)cc1)c1ccc(Cl)cc1[N+](=O)[O-] (centres undefined)	CHT block -15.9 | CHT block conf 0.4% | HEK293 CHT ctr inactive
Cn1ncc2c(N3CCC(Cc4ccccc4)CC3)ncnc21	CHT block -6.6 | CHT block conf 66% | HEK293 CHT ctr inactive
O=C(COC(=O)c1ccc[nH]c1=O)NC1CCCCCCC1	ANO1 activ -22
Cc1nn(-c2cc(N3CCCCC3)ccc2N)c(=O)c2ccccc12	none
Cc1n[nH]c(C)c1CCCCOc1ccccc1F	none
O=C(NCc1ccccc1)c1sc(=S)n2c1[nH]c(=O)c1ccccc12	CHT block -6.7 | CHT block conf 63% | HEK293 CHT ctr inactive
CCC1CCC2(CC1)NC(=O)N(CC(=O)N1CCc3ccccc31)C2=O (centres undefined)	none (no result: TMEM16A inh, CHT allo act, CHT block)
COC(=O)[C@]1(CC(C)C)N[C@H](c2ccc(SC3CCCCC3)c(OC)c2)[C@@H]2C(=O)N(C)C(=O)[C@@H]21	none
CN(CCO)c1cc(NCCCN2CCC(Cc3ccccc3)CC2)c2nonc2c1[N+](=O)[O-]	none
COc1cc2c(cc1OC)C(c1ccc(-c3ccc(Cl)c(Cl)c3)o1)=NCC2	none
Cc1ccc(NC(=O)C(NC2CCCc3ccccc32)c2ccccc2)cc1Cl (centres undefined)	none
CS(=O)(=O)N1CCCCC1CCN1CCCCC1 (centres undefined)	none (no result: TMEM16A inh, CHT allo act, CHT block)
COc1ccc(Nc2sc(C(=O)c3ccc(Cl)cc3)c(N)c2C(=O)Nc2ccccc2OC)cc1	none
Cc1cccc(NC(=O)/C(C#N)=C\c2ccc(C(=O)O)cc2)c1	CHT block -6.6 | CHT block conf inactive | HEK293 CHT ctr inactive
